Only some compounds are listed: those with a hit (about 2.8% of all), similar ones and a draw of the others.
WRN inhibitor: WRN helicase (human) inhibition; 360,000 compounds, 0.46% hits; AID 651768; Potency, µM (titrated, usually from 114 µM), most hits filed as inhibitors; WRN helicase unwinding, fluorescent forked duplex, kinetic; further: nearly all actives have a fitted effect of over 55% in size
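Screening of the MLSMR collection measured strand separation of a quenched forked DNA duplex (100 nM) by 20 nM WRN with 2 mM ATP, all final. Compounds were preincubated with enzyme 15 min at room temperature.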
PI5P4Ka inh: PI5P4K alpha (human) kinase inhibition; 330,000 compounds, 1.2% hits; max response, %; PI5P4Kalpha enzyme, ADP-Glo luminescence, 60 min; stronger effect = lower value; AID 652105; P48426; active means max response of -50% or lower; inconclusive means between -30% and -50%; inactive means -30% or higher; further: value at the top dose of about 77 µM
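Reactions run in 0.038 M HEPES pH 7.4, 0.28 mM EGTA, 0.1% CHAPS and 5% DMSO, with PI5P4Kalpha, substrate, compound and 5 microM ATP final, one hour at room temperature. Readout is ADP-Glo luminescence.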
POLK inh: inhibitors of human DNA polymerase kappa; Q9UBT6; 400,000 compounds, 0.53% hits; purified Pol kappa, fluorescent DNA synthesis assay, 10 min; Potency, µM (top dose mostly 107 µM), usual class: inhibitors
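First, compounds were pin-transferred onto 10 nM Pol kappa. After 15 min at room temperature, substrate was added to 50 nM final. Fluorescence was then measured kinetically at 0 and 10 min.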
POLI inh: DNA polymerase iota (human) inhibition | Potency, µM (series often up to 115 µM), actives largely listed as inhibitors | 390,000 compounds, 1% hits | Pol iota fluorescent replication assay, 10 min | AID 588590
Target sequence (Q9UNA4 whole entry, looked up): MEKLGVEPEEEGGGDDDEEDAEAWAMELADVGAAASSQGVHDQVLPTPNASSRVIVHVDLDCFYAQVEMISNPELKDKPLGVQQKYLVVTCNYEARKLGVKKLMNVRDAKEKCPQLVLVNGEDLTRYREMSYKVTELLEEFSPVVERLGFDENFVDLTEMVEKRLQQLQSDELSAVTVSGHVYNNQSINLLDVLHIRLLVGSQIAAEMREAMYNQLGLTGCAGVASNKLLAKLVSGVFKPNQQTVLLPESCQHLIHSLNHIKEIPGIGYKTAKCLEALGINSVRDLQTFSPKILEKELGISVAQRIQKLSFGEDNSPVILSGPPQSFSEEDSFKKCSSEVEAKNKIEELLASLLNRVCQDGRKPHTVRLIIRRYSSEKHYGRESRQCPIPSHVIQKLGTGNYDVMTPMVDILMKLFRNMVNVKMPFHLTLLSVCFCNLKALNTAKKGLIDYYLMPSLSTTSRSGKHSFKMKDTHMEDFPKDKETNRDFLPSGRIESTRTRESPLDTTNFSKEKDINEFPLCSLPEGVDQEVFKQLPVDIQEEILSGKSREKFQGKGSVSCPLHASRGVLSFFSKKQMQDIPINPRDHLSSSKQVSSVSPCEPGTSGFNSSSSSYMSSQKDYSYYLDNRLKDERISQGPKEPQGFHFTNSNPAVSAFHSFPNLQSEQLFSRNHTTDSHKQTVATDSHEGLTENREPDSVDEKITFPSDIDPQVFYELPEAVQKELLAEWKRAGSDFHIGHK
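Fluorescent replication assay read twice, at 0 min and 10 min after adding 50 nM (final) substrate. Enzyme (10 nM) and compounds were first incubated 15 min at room temperature; enzyme-free buffer wells were negative controls.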
Pol beta inh: inhibitors of human DNA polymerase beta; Pol beta primer extension/strand displacement, fluorescence kinetic; Potency, µM (doses to about 114 µM), hits mostly inhibitors; 340,000 compounds, 1.3% hits
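Homogeneous kinetic assay of primer extension and strand displacement by 10 nM Pol beta, preincubated 15 min at room temperature with compound before 50 nM substrate (final) was added. Read at 0 and 10 min; four-parameter Hill fit.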
Pol eta inh: DNA polymerase eta (human) inhibition; Q9Y253; recombinant Pol eta, fluorescent DNA replication assay; Potency, µM (doses to about 114 µM), most hits filed as inhibitors; 390,000 compounds, 1.2% hits; AID 588591
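Pol eta (10 nM) was preincubated with compounds for 15 min at room temperature, after which fluorescent replication substrate (50 nM final) was added to start the reaction. Fluorescence was read kinetically at 0 and 10 min.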
ADP-Glo interf: ADP-Glo luciferase interference, PI5P4K counter-screen | shares compounds with PI5P4Ka inh | ADP-Glo detection counter-screen, luciferase luminescence, no enzyme | Potency, µM (top dose mostly 76.9 µM), hits mostly inhibitors | 1,100 tested, under 10 active | AID 743285
Hits are given with their value; . = inactive; ? = inconclusive; / = not tested or not shown; [ ] = another dose, or the depositor's remark. Unless noted, the call rests on the fitted dose curve; in most records, active means well fitted curve in the direction sought with a large enough effect; inconclusive means small, poorly fitted or top-dose-only effect, or another doubt; inactive means no such curve, though single readings can be large; an effect the other way counts as inactive or inconclusive.

SMILES	WRN inhibitor	PI5P4Ka inh	POLK inh	POLI inh	Pol beta inh	Pol eta inh	ADP-Glo interf
COc1cccc(-c2cc3nc(NCc4ccccc4F)n(C)c(=O)c3s2)c1	.	.	/	/	/	/	/
Cc1ccc([N+](=O)[O-])cc1NC(=O)CCSc1ccc(Cl)cc1	.	-70	.	.	.	.	.
Cc1nc2ccccc2c(C)c1CC(=O)N(C)CC(=O)Nc1cccc(F)c1	.	.	.	?	/	.	/
CCOC(=O)CN1C(=O)S/C(=C/c2ccc(C)o2)C1=O	.	.	.	.	.	.	/
COc1cccc(Cn2c(=O)cnc3cnc(OC)nc32)c1	/	/	.	/	/	/	/
COc1ccc(-c2nnc(C)c3nocc23)cc1	.	-66	.	?	.	?	.
CN1OC[C@@H]2CN3C(=O)N(c4cccc5ccccc45)c4ccccc4[C@@H]3C[C@@H]21	.	-53	/	/	/	/	.
COc1ccc(C=O)cc1COc1c(F)c(F)cc(F)c1F	.	.	.	.	.	.	/
O=[N+]([O-])c1ccc(-c2cc(-c3ccc(Cl)cc3)n[nH]2)cc1	100µM	-69	.	.	?	?	.
CCN(CC)C(=O)CSc1nc2ccc(NC(=O)CSc3nnc(N)s3)cc2s1	.	-57	?	13µM	32µM	11µM	.
COc1ccc(C(=O)N2CCCC2(C)C(=O)O)cc1C(F)(F)F (stereo unspecified)	.	-87	/	/	/	/	.
O=C(Nc1cc(S(=O)(=O)N2CCOCC2)ccc1O)c1ccc(S(=O)(=O)N2CCCCC2)cc1	.	.	.	.	/	.	/
Cc1ccc2c(c1)N(CC(=O)N1CCCCCC1)C(=O)C(C)O2 (stereo unspecified)	.	-73	.	.	.	.	.
Cc1ccc(-n2c(SCC(=O)Nc3ccc4c5c(cccc35)CC4)nc(O)cc2=O)cc1	.	-51	.	.	35µM	.	.
Cc1ccc(C)c(C(C)NC(=O)C2C3CCC(O3)C2C(=O)O)c1 (stereo unspecified)	/	/	/	/	.	/	/
O=C(O)C1C2CCC(O2)C1C(=O)NCc1ccc(Cl)cc1 (stereo unspecified)	.	.	.	.	.	.	/
O=C(NC1(Cc2ccccc2)CCN(CCc2cccs2)C1=O)c1ccccc1 (stereo unspecified)	.	.	.	.	/	.	/
COc1cc(Cn2c3ccc(NC(=O)CCc4ccccc4)cc3c(=O)n2C)ccc1F	.	-64	/	/	/	/	.
NC(=O)N/N=C/c1c(O)ccc2oc3c(c12)CCCC3	.	.	.	.	.	.	/
CCc1nnc(NS(=O)(=O)c2ccc(NS(=O)(=O)c3ccccc3[N+](=O)[O-])cc2)s1	.	.	.	.	.	.	/
NC(=O)c1c(NC(=O)CN2CCN(S(=O)(=O)c3ccccc3)CC2)sc2c1CCC2	?	-65	?	13µM	/	?	.
CC(=O)Nc1ccc2nc(SCC(=O)NCCOc3ccccc3)sc2c1	.	-61	.	?	.	.	.
CCn1c(=S)[nH]c2scc(-c3cccs3)c2c1=O	.	-53	.	.	.	.	.
COc1ccc(C(=O)NCCSc2ccccc2)cc1OC	?	-87	.	.	.	.	.
CCCCN1C(=O)C(CC(=O)NC2CC2)CC(C(=O)N(CC)CC)=C1C (stereo unspecified)	.	.	/	/	/	.	/
SMILES	WRN inhibitor	PI5P4Ka inh	POLK inh	POLI inh	Pol beta inh	Pol eta inh	ADP-Glo interf
COC(=O)c1sc2nc(C)cc(C)c2c1N	.	.	.	.	.	.	/
COc1ccc(NC(=O)c2ccco2)cc1NC(=O)COc1ccc(C)cc1C	/	/	.	.	?	?	/
O=C(Oc1ccc(N(Cc2cccs2)C2=NS(=O)(=O)c3ccccc32)cc1)c1ccccc1Cl	?	-65	.	?	.	.	.
CCOc1cc(N2CCOCC2)c(OCC)cc1NC(=O)C(C)C	.	.	.	.	.	.	/
O=S(=O)(Nc1ccc(S(=O)(=O)Nc2nccs2)cc1)c1ccc(Br)cc1	.	.	.	.	.	.	/
O=S(=O)(c1ccc(Oc2ccc(Br)cc2)cc1)N1CCOCC1	.	.	.	.	.	.	/
Cc1oc2c(cc(NS(=O)(=O)c3ccc(F)cc3)c3ccccc32)c1C(=O)O	.	?	.	?	.	?	/
NC(Cc1ccc(C(F)(F)F)cc1)c1csc(NC(=O)Nc2ccccc2Oc2ccccc2)n1 (stereo unspecified)	.	-50	/	/	/	/	.
CCCn1c(=O)c2[nH]c(-c3ccc(S(=O)(=O)O)cc3)nc2n(CCC)c1=O	.	-82	.	.	.	.	.
Cc1nc(N)sc1C(=O)N/N=C/c1ccc([N+](=O)[O-])cc1	.	.	.	.	.	.	/
COc1cc(C(=O)Nc2scc(-c3ccc(Br)cc3)c2C(=O)O)cc(OC)c1OC	.[11.6 µM]	-98	.	.	.	?	.
CCCCOc1ccc(S(=O)(=O)NC(=O)C2(C)CCN2C(=O)CCc2ccccc2)cc1 (stereo unspecified)	.	-53	/	/	/	/	.
O=C(Nc1nc(-c2ccco2)c(-c2ccco2)s1)c1ccc(F)cc1F	?	-64	50µM	?	/	?	.
Cc1cccc(C)c1N1C(=O)[C@@H]2C(c3ccccc3Cl)=NO[C@@H]2C1=O	.	.	.	.	.	.	/
CN(C)c1ccc2c(O)cc(=O)n(C)c2c1	.	/	.	.	.	.	/
Cc1ccc(S(=O)(=O)NCC(=O)OCC(=O)c2ccc(Cl)s2)cc1	.	.	.	?	/	.	/
CC1(c2nc3ccccc3[nH]2)CCC2=Nc3ccccc3CN21 (stereo unspecified)	.	.	/	/	/	/	/
COc1ccc(N2CC(O)=C(c3nc(-c4ccccc4)cs3)C2=N)cc1	.	-53	.	?	.	.	.
Cc1ccc(-c2csc(NC(=O)c3ccccc3Cl)c2C(=O)O)cc1	.	-55	.	.	.	.	.
O=C([C@@H]1CC=C[C@@H]2CCN(C3CC3)C(=O)[C@@H]21)N1CCOCC1	/	/	.	.	/	/	/
C=C[C@@H]1c2cc(C)ccc2N(S(=O)(=O)c2ccc(C)cc2)[C@H](c2ccc(C(=O)OC)cc2)C1(C#N)C#N	/	/	.	.	/	/	/
O=C(CCC(=O)N1CCN(c2ccccn2)CC1)c1ccc(Cl)s1	.	-55	.	?	/	14µM	.
OCc1ccccc1N=c1ssnc1Cl	/	/	/	/	.	/	/
CN1C(N)=NC(=O)/C1=C\c1ccc(Br)cc1	.	.	.	.	.	.	/
COc1ccc(C(=O)NC(CCSC)C(=O)N2CCCCCC2)cc1 (stereo unspecified)	.	-76	.	.	.	.	.

High-throughput results (PubChem BioAssay)
